In PubChem BioAssay:
Unmarked numbers belong to inactive results. The source made the active and inactive calls. Rule as the data show it, unless noted: active = inhibition above about 30%; inactive = the rest.

Legend:
[1] = target: Nuclear receptor coactivator 3 (Homo sapiens) (UniProt Q9Y6Q9); assay: NCOA3 GAL4-fusion reporter inhibition – cell-based, luminescence, quadruplicate, confirmation (AID 588792;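 active = mean inhibition over 43.08%, the solvent-only control mean plus 3 SD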;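 also: 0% = DMSO treated cells and 100% = gossypol at 36 µM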); conditions: HEK293 GAL4-SRC3 luciferase reporter, at 3.6 µM, hits give high values
[2] = system: transactivating tegument protein VP16 (Human herpesvirus 1), Gal4-VP16 luciferase reporter; assay: repression of VP16-driven luciferase reporter – cell-based, luminescence, high throughput, counter-screen for SRC3 inhibitor project (AID 588794); conditions: mammalian cells, at 3.6 µM, hits give high values
[3] = target: Nuclear receptor coactivator 1 (Homo sapiens) (UniProt Q15788); assay: NCOA1 GAL4-fusion reporter inhibition – cell-based, luminescence, quadruplicate, confirmation (AID 588820;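 active = mean inhibition above 46.68%, the untreated control wells mean plus 3 SD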;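 also: 0% = DMSO wells and 100% = gossypol 36 µM treated wells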); conditions: HEK293 GAL4-SRC1 luciferase reporter, at 3.6 µM, hits give high values
[4] = repression of VP16-driven luciferase reporter – cell-based, luminescence, high throughput, counter-screen for SRC1 inhibitor project (AID 588824; in the data active = inhibition above about 25%); conditions: cell-based VP16 transactivation luciferase luminescence; at 3.6 µM; hits give high values
[5] = StAR promoter reporter inhibitors, counter-screen for LRH-1 inverse agonist project, cell-based, luminescence, high throughput (AID 651611; in the data active = inhibition above about 28%); conditions: StAR promoter luciferase reporter counterscreen, at 3.6 µM, hits give high values
[6] = target: Nuclear receptor subfamily 5 group A member 2 (Homo sapiens) (UniProt O00482); assay: NR5A2 activity suppression in reporter cells – cell-based, luminescence, confirmation (AID 651613; in the data active = inhibition above about 42%;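 also: HEK293T cells co-transfected with LRH-1 and StAR promoter luciferase reporter; 0% = vehicle wells and 100% = parental cells lacking receptor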); conditions: cell-based LRH-1 luciferase reporter, inverse agonism; at 3.6 µM; hits give high values
[7] = target: Steroidogenic factor 1 (Homo sapiens) (UniProt Q13285); assay: inverse agonism at SF1 nuclear receptor – cell-based, luminescence, high throughput, counter-screen for LRH-1 inverse agonist project (AID 651614; in the data active = inhibition above about 44%;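 also: cells cotransfected with StAR promoter reporter and SF1 expression vector; 0% = vehicle on cells with receptor and 100% = vehicle on cells lacking receptor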); conditions: cell-based SF1 luciferase reporter, at 3.6 µM, hits give high values
[8] = compounds suppressing VP16-driven luciferase signal – cell-based, luminescence, high throughput, counter-screen for LRH-1 inverse agonist project (AID 651615; in the data active = inhibition above about 33%); conditions: Gal4-VP16 luciferase reporter cells, at 3.6 µM, hits give high values
[9] = system: transactivating tegument protein VP16 (Human herpesvirus 1); assay: compounds suppressing VP16-driven luciferase signal – cell-based, luminescence, single concentration, counter-screen for SRC2 inhibitor project (AID 652007; in the data active = inhibition above about 36%); conditions: cell-based VP16 transactivation luciferase reporter, at 8.9 µM, hits give high values
[10] = target: Nuclear receptor coactivator 2 (Homo sapiens) (UniProt Q15596); assay: inhibition of GAL4-SRC2 driven luciferase expression – cell-based, luminescence, HEK293, triplicate, confirmation (AID 652008;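 active = mean inhibition above 46.5%, the solvent-only control mean plus 3 SD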;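 also: 0% = DMSO-treated cells and 100% = Gossypol at 36 µM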); conditions: HEK293 GAL4-SRC2 luciferase reporter, at 8.9 µM, hits give high values
Sequence of Nuclear receptor coactivator 2 (Homo sapiens) (Q15596 whole entry, looked up, the tested form may be a part): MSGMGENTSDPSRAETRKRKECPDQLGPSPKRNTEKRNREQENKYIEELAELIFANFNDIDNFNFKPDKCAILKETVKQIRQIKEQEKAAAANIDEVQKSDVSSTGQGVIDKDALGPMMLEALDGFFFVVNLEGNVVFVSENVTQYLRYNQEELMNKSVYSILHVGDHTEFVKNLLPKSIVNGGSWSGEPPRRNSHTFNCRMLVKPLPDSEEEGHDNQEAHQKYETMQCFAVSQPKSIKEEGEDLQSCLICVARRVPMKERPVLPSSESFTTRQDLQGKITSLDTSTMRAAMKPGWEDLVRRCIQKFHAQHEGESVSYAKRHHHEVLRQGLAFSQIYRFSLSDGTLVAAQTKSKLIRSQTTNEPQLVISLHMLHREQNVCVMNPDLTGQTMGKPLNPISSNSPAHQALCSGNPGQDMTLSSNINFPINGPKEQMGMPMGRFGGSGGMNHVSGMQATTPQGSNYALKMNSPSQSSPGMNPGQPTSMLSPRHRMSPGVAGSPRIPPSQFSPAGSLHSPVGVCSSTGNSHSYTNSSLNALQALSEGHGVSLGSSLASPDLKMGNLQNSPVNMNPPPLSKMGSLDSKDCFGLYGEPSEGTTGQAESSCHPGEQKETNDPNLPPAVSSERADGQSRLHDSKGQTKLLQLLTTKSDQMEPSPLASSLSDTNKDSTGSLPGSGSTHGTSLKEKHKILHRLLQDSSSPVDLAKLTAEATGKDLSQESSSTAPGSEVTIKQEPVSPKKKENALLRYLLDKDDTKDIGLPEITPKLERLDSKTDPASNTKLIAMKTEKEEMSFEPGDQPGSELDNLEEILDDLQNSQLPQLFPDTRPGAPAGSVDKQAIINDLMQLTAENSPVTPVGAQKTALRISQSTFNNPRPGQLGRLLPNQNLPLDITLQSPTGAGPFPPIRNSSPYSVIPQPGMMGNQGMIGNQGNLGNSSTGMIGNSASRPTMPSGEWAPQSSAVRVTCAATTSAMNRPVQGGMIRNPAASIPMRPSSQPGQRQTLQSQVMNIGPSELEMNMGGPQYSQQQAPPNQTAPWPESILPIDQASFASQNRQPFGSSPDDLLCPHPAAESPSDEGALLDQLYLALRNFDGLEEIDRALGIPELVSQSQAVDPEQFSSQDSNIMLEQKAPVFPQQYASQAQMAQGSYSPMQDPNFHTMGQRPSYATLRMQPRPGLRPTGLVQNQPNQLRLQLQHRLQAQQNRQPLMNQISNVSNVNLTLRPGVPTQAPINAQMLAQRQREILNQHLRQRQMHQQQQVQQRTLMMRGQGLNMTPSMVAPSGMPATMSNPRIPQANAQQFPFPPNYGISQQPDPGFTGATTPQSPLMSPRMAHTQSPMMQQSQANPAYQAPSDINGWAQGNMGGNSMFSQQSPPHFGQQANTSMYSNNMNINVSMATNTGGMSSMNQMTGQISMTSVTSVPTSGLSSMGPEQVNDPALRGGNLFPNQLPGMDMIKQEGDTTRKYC

Sequence of Nuclear receptor coactivator 3 (Homo sapiens) (Q9Y6Q9 whole entry, looked up, the tested form may be a part): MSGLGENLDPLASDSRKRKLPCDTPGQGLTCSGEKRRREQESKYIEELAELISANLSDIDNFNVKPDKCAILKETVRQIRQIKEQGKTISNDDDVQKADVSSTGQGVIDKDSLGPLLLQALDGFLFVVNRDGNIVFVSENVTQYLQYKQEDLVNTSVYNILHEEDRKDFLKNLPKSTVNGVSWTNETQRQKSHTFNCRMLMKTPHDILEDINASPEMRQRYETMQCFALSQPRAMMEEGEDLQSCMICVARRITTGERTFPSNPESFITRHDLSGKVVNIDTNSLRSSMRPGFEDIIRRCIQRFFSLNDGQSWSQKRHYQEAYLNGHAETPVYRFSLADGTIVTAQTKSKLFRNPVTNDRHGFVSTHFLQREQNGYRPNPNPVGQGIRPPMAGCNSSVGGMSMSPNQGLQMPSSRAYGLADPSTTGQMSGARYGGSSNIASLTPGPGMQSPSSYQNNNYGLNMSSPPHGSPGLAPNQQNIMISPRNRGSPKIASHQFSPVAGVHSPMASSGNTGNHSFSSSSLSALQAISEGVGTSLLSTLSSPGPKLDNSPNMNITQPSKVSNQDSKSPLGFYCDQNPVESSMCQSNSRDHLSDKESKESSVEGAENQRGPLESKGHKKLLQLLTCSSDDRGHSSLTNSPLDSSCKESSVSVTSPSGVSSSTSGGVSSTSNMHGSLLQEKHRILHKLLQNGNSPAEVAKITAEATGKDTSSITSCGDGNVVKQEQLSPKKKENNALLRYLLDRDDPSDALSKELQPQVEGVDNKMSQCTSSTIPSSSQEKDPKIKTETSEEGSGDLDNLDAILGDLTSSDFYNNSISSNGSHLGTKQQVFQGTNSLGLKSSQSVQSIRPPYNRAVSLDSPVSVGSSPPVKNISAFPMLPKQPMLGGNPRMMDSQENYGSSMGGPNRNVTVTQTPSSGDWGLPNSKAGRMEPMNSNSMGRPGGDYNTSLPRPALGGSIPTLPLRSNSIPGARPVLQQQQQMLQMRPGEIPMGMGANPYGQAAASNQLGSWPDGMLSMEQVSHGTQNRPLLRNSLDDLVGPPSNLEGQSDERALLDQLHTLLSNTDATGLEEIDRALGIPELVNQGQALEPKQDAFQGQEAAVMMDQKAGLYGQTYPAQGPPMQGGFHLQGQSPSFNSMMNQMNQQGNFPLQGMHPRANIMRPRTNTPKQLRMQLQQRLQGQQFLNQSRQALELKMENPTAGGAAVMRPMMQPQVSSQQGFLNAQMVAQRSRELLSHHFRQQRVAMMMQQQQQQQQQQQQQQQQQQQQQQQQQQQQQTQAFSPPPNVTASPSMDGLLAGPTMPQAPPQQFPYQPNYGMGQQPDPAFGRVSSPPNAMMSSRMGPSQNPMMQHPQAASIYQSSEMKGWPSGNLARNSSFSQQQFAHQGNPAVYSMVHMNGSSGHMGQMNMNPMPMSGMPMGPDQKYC
Sequence of Nuclear receptor coactivator 1 (Homo sapiens) (Q15788 whole entry, looked up, the tested form may be a part): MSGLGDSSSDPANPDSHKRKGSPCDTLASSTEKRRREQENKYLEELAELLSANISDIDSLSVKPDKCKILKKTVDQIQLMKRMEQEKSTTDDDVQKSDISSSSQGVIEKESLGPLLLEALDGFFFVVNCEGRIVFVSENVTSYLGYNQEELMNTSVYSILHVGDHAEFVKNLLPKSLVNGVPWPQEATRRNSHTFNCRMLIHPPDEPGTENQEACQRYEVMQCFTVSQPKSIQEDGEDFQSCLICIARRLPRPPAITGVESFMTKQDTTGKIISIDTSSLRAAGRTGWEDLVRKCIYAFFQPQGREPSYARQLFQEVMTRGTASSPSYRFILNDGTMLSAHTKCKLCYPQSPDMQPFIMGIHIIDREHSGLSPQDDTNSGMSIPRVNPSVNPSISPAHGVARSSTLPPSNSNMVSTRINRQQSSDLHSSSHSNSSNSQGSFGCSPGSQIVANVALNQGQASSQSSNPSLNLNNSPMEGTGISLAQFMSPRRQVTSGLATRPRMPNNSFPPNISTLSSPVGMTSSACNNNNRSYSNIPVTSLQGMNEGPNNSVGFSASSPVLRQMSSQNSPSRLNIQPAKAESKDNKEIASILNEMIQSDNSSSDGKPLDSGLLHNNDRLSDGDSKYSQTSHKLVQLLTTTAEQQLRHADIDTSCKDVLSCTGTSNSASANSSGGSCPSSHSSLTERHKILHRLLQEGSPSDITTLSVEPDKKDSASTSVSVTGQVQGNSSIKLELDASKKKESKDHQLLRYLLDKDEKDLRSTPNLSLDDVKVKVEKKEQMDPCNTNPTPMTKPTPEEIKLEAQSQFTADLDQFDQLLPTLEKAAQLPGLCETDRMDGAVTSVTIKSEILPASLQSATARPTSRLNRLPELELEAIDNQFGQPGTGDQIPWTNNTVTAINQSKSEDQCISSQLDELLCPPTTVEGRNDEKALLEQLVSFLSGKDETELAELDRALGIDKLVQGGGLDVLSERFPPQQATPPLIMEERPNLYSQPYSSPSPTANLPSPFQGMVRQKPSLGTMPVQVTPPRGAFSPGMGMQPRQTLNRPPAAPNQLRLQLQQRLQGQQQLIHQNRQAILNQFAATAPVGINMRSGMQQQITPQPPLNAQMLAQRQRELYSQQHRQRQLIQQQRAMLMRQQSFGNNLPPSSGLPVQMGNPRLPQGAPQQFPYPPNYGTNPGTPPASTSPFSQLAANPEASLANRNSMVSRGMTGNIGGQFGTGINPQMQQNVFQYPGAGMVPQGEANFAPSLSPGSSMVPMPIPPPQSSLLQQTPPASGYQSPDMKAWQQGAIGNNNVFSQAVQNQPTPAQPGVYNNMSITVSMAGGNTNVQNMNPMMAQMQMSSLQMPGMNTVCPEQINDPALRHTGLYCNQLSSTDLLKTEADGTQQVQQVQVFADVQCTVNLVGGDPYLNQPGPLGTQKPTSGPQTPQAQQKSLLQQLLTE
Sequence of Steroidogenic factor 1 (Homo sapiens) (Q13285 whole entry, looked up, the tested form may be a part): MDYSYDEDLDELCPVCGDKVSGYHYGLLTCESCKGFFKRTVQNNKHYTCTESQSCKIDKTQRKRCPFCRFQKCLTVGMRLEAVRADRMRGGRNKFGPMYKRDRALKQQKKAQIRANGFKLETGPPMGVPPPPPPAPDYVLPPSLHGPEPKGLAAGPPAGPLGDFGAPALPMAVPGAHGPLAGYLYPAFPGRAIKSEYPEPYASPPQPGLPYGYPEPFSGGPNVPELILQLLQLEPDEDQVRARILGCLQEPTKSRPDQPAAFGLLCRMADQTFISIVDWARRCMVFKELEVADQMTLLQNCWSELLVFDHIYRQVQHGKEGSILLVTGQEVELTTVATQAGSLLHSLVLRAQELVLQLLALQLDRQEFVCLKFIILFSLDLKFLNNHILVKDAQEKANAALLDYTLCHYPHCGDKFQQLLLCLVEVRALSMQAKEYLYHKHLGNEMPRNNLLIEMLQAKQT

| Structure (SMILES) | inhibition [1] | inhibition [2] | inhibition [3] | inhibition [4] | inhibition [5] | inhibition [6] | inhibition [7] | inhibition [8] | inhibition [9] | inhibition [10] |
| --- | --- | --- | --- | --- | --- | --- | --- | --- | --- | --- |
| Cc1cc(C(=O)Nc2ccc(Cl)cc2)c(C)n1-c1ccccc1 | 74.9% (active) | 69.7% (active) | 60.1% (active) | 50.3% (active) | 70% (active) | 38% | 71.7% (active) | 55.4% (active) | 82.5% (active) | 85.7% (active) |
| COc1cc2cc(C(=O)Nc3ccc4c(c3)OCCO4)[nH]c2cc1OC | 27.4% | -26.5% | -2.55% | -48.8% | -32.3% | -49.1% | -20.5% | -35.9% | -41.9% | 38.2% |
| COc1ccc2cc3c(N)nn(C(=O)c4ccccc4[N+](=O)[O-])c3nc2c1 | 76.5% (active) | 59.9% (active) | 64.8% (active) | 61.3% (active) | 44.6% (active) | 67.5% (active) | 46.9% (active) | 78% (active) | 3.64% | 46.6% (active) |
| O=[N+]([O-])c1nn(-c2ccc3c(c2)OCCO3)n(O)c1=Nc1ccccc1 | 81% (active) | -12.3% | 70.5% (active) | 16.2% | 68.9% (active) | 44.6% (active) | 66.5% (active) | 33.9% (active) | 35.2% | 91.4% (active) |
| Cc1nn(-c2ccccc2Cl)c(Cl)c1/C=N/Nc1nc2ccccc2s1 | 64.1% (active) | 73.5% (active) | 48.1% (active) | 57.4% (active) | 82.7% (active) | 21.8% | 73.5% (active) | 58.5% (active) | 82.7% (active) | 91.7% (active) |
| CCCn1c(C)cc(C(=O)CN2C(=O)c3ccccc3S2(=O)=O)c1C | 70.8% (active) | 60.4% (active) | 45.7% | 55% (active) | 67% (active) | 36% | 62.4% (active) | 51.2% (active) | 62.8% (active) | 80.5% (active) |
| Cc1ccc(/C=C2\SC(=S)N(CCCC(=O)Nc3ccccn3)C2=O)cc1 | 49.1% (active) | 33.9% (active) | 55.7% (active) | 28.9% (active) | 57.5% (active) | 45.8% (active) | 64.2% (active) | 39.1% (active) | 58.3% (active) | 88.4% (active) |
| CC(C)c1ccc(/C=C(\c2nc3ccccc3[nH]2)S(=O)(=O)c2ccccc2)cc1 | 54.2% (active) | 39.6% (active) | -0.35% | 24.9% | 33.9% (active) | 54.6% (active) | 54.7% (active) | 46.6% (active) | 36.6% (active) | 49.3% (active) |
| COc1cc(NC(=O)COc2cc(O)c3c(c2)OC(C)(C)CC3=O)cc(OC)c1OC | 17.8% | 41.5% (active) | -14.2% | 41.3% (active) | 50.4% (active) | 57.3% (active) | 67.5% (active) | 64.6% (active) | 43.5% (active) | 38.5% |
| Clc1ccc(-n2ncc3c(N4CCCCCC4)ncnc32)cc1 | 77% (active) | 69.2% (active) | 52.9% (active) | 54.3% (active) | 71% (active) | 24.8% | 65.8% (active) | 43% (active) | 57.4% (active) | 84.6% (active) |
| C=C1C(=O)[C@]23C[C@H]1CCC2[C@@]1(C)C(C[C@@H]3O)[C@](C)(C(=O)OC)CC[C@@H]1O (stereo not given in full) | 40% | 24.9% | -14.1% | 37.1% (active) | 43.8% (active) | 41.3% (active) | 42.4% | 49.4% (active) | 34.8% | 49.3% (active) |
| O=C(CN1C(=O)c2ccccc2S1(=O)=O)c1ccc(Cl)cc1Cl | 65.8% (active) | 71.5% (active) | 8.08% | 62.5% (active) | 67.9% (active) | 55.3% (active) | 73% (active) | 57.4% (active) | 81.2% (active) | 83.7% (active) |
| CN(c1ncnc(N)c1[N+](=O)[O-])C1CCCCC1 | 82.5% (active) | 59.7% (active) | 69.9% (active) | 55.3% (active) | 32.3% (active) | 56.7% (active) | 44.1% (active) | 72.2% (active) | 28.4% | 59.8% (active) |
| Nc1cc2ccncc2c2ccccc12 | 72% (active) | 51.6% (active) | 68.9% (active) | 47.8% (active) | 8.54% | 75.6% (active) | 63.2% (active) | 72.3% (active) | 22.2% | 43.4% |
| COc1ccc(/C=C2\SC(=O)N(CCCC(=O)Nc3ccc(C(=O)O)cc3)C2=O)cc1 | 78% (active) | 71.8% (active) | 72.8% (active) | 63.3% (active) | 74.1% (active) | 75.4% (active) | 71.5% (active) | 58.1% (active) | 88.3% (active) | 93.3% (active) |
